Hits are enriched below; roughly 3% of the tested compounds scored in any of these assays.
Tau fibril FP: inhibitors of human tau fibril formation; 280,000 compounds, 0.39% hits; P10636; Potency, µM (doses to about 57.7 µM), for the others: at the top dose activity, negative = inhibition, actives largely listed as inhibitors; K18 P301L tau heparin fibrillization, Alexa594 FP, 6 h; further: nearly all actives have a fitted effect of over 55% in size
Target sequence (P10636 561-689 P618L limits assumed): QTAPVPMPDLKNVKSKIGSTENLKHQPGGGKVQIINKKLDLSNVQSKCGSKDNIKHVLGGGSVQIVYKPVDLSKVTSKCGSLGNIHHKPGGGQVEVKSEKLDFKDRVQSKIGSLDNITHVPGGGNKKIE
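Read-out: fluorescence polarization of Alexa 594-labeled tau (0.24 uM), 555 nm excitation, 632 nm emission. Mixtures held 15 uM unlabeled K18 P301L, compound and 20 uM heparin, pH 7 acetate buffer, incubated 6 hr at 37 C.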
Tau ThT inhib: inhibitors of human tau fibril formation, thioflavin T binding; P10636; recombinant tau K18 P301L, heparin-induced fibrillization, ThT fluorescence; Potency, µM (highest dose often 57.4 µM), for inactives: top-dose activity, negative = inhibition, most hits filed as inhibitors; 270,000 compounds, 2.1% hits; further: nearly all actives have a fitted effect of over 55% in size
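Using a mix of unlabeled (15 uM) and Alexa 594-labeled (0.24 uM) tau K18 P301L, heparin-triggered fibrillization over 6 hr at 37 C was scored by ThT fluorescence.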
TR SRC2 fluor cs: Texas Red fluorescence interference in TRb-SRC2 counter-screen; TRb/SRC2 Texas Red total fluorescence interference; Potency, µM (series often up to 106 µM), inactives show at the top dose fluorescence change, negative = quenching; 280,000 compounds, 0.29% hits; AID 1479; active means well fitted curve in either direction with a large enough effect; inconclusive means small, poorly fitted or top-dose-only effect
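Human TRβ ligand-binding domain (0.6 uM) and Texas Red SRC2 peptide (20 nM) in Tris buffer with 1 uM T3 and 5% DMSO were incubated with pinned compound for 5 hr at ambient temperature. Total fluorescence was computed as S + 2P (555/632 nm).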
Tau fluor counter: counter-screen for tau fibril formation inhibitors | tau K18 P301L Alexa594 fluorescence, heparin fibrillization | Potency, µM (doses to about 57.7 µM), inactives show at the highest dose activity change, negative = decrease | 280,000 compounds, 0.93% hits; further: nearly all actives have a fitted effect of over 55% in size
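Human tau K18 P301L (15 uM unlabeled, 0.24 uM Alexa 594-labeled) in 100 mM sodium acetate pH 7 with 20 uM heparin, 6 hr at 37 C. ThT 30 uM added, 1 hr ambient; Alexa 594 FP and total fluorescence read at 555/632 nm.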
TRb-SRC2 inh: TRbeta-SRC2 interaction inhibition; AID 1469; P10828; TRbeta-SRC2 peptide binding, fluorescence polarization; receptor liganded with 1 µM T3; 280,000 compounds, 0.065% hits; Potency, µM (doses to about 106 µM), for inactives: top-dose activity change, negative = inhibition, actives largely listed as inhibitors;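 further: plate controls were bound peptide for no effect and peptide without receptor for full effect; nearly all actives have a fitted effect of over 50% in size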
Target sequence (P10828 whole entry, looked up): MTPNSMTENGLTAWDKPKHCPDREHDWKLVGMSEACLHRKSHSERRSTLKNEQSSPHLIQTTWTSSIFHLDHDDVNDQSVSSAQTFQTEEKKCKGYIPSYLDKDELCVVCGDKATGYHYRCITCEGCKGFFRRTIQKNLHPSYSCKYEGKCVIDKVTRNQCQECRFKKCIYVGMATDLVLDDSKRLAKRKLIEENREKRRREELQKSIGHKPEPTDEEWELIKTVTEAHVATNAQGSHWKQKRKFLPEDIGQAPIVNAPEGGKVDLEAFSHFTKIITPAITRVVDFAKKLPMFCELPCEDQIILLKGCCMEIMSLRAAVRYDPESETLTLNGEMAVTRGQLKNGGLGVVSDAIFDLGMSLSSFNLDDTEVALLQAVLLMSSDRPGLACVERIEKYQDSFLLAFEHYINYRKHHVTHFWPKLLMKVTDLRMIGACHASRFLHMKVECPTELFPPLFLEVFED
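Quantitative HTS by FP: 0.6 uM TRb LBD, 20 nM labeled SRC2 20-mer, 1 uM T3, 5% DMSO; 5 hr ambient incubation; % activity per concentration and potencies from concentration series.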
Starred values were filed as active, the others as inactive; ? = inconclusive; . = not tested or not shown; [ ] = dose if it differs, or a comment. Unless noted, the call rests on the fitted dose curve; in most records, active means well fitted curve in the direction sought with a large enough effect; inconclusive means small, poorly fitted or top-dose-only effect, or another doubt; inactive means no such curve, though single readings can be large; an effect the other way counts as inactive or inconclusive. Unless noted, on the % scale 0 is the no-effect control and ±100 the full control effect; potency means the concentration at half of the fitted maximal effect.

SMILES	Tau fibril FP	Tau ThT inhib	TR SRC2 fluor cs	Tau fluor counter	TRb-SRC2 inh
CCCc1nnc(NC(=O)c2nc(S(=O)(=O)Cc3ccc(C)cc3)ncc2Cl)s1	?	?	-3%	-20%	-6%
CCCCn1c(/N=C/c2c[nH]c3ccccc23)nc2ccccc21	?	-4%	-8%	22µM*[quencher]	2%
Cc1ccc(-c2nc(SCC(=O)Nc3cc(S(=O)(=O)N4CCCCC4)ccc3Cl)n[nH]2)cc1	22µM*	1%	-2%	?	4%
Cc1ccc(N2CC(NC(=O)C(=O)c3c[nH]c4ccccc34)CC2=O)cc1 (stereo unspecified)	-10%	6%	-2%	6%	3%
CCOC(=O)CSc1nnc(CNc2cccc(Cl)c2)n1-c1ccccc1	-1%	-3%	-3%	-7%	-4%
CCOC(=O)c1sc(NC(=O)Nc2ccccc2Cl)cc1C	?	-8%	0%[53 µM]	8.9µM*[quencher]	-1%[53 µM]
Cc1ccc(C(=O)NCCSc2c(C)[nH]c3ccccc23)cc1[N+](=O)[O-]	-1%	4%	1%	-4%	13%
CC1(C)CC(=O)C(C=Nc2ccc3c(c2)OCO3)=C(O)C1	-3%	-11%	-3%	-8%	-3%
CCOc1ccccc1NC(=O)Nc1ccc2nc(N3CCN(C)CC3)cc(C)c2c1	5%	14µM*	-2%	10µM*[quencher]	-2%
Cc1nc2ccccn2c1-c1csc(Nc2cccc(O)c2)n1	-11%[2.34 µM]	1%	0%	9%	5%
CCOC(=O)c1c(/N=C/c2cc([N+](=O)[O-])ccc2O)sc(C)c1C	11%	?	1%	?	2%
CCCCn1cc(S(=O)(=O)c2ccc(CC)cc2)c(=O)c2cc(F)c(N3CCCC(C)C3)cc21 (stereo unspecified)	-6%	-9%	89µM*[quencher]	1%	-27%
O=c1c(O)c(-c2ccc(O)c(O)c2)oc2c(OC[C@@H]3O[C@@H](O)[C@@H](O)[C@H](O)[C@H]3O)c(O)cc(O)c12	-15%	10µM*	-17%	-21%	-8%
Cc1cc(C)c(S(=O)(=O)N2CCC(N3CCN(Cc4ccccc4)C(=O)C3=O)CC2)c(C)c1	-3%	-3%	-3%	5%	3%
COc1cc2c(cc1OC)C1(C)N(CC2)C(C(C)=O)=NN1c1ccc(Cl)cc1 (stereo unspecified)	16%	10µM*	-7%	?	-8%
COc1ccc(CCNC(=O)C(=O)NCC(c2ccc3c(c2)OCO3)N2CCOCC2)cc1OC (stereo unspecified)	6%	-9%	1%	-12%	0%
CCOC(=O)c1cccc(N/C=C/C(=O)c2ccc(OC)c(OC)c2)c1	6%	?	1%	?	6%
Cc1ccc(S(=O)(=O)Nn2c(O)c(C=C3N=c4ccccc4=N3)sc2=S)cc1	-3%	11µM*	-4%	?	-2%
O=[N+]([O-])c1cc(F)c2cccnc2c1O	?	7.9µM*	?	-21%	-16%
O=C(Nc1ccc2c(c1)CCC2)c1cc(S(=O)(=O)N2CCN(c3ccccc3)CC2)ccc1Cl	-8%	-9%	45µM*[fluorescent]	-12%	21%
O=C(CN1C(=O)/C(=C\C=C\c2ccccc2)SC1=S)Nc1ccc(F)cc1	4%	12%	0%[53 µM]	13%	-11%[53 µM]
CCOC(=O)C1=C(Cc2ccc(OC)cc2)C(=O)c2ccccc2C1=O	13µM*	8.9µM*	-4%	?	-6%
CC(C)Cn1cc(NC(=O)NCc2ccccc2)c2ccccc2c1=O	-4%	-3%	?	-9%	-27%
CN(C)c1ccc(-c2c(C3C4C=CCCC4(C)C(=O)N3Cc3ccccc3)ccc3ccccc23)cc1 (stereo unspecified)	.	.	-2%	.	0%
Nc1ccccc1SC1CC(=O)N(c2ccc(Cl)c(Cl)c2)C1=O (stereo unspecified)	28µM*	5%	-3%	?	-4%
SMILES	Tau fibril FP	Tau ThT inhib	TR SRC2 fluor cs	Tau fluor counter	TRb-SRC2 inh
CC(C)Nc1nnc(SCC(=O)Nc2ccc3c(c2)C(=O)c2ccccc2C3=O)s1	14%	10µM*	-9%	13µM*[quencher]	3%
Cc1cccc(NC(=O)Cn2c(=O)n(CCc3c[nH]c4ccccc34)c(=O)c3cccnc32)c1	-7%	-13%	-3%	11µM*[quencher]	9%
Cc1ccc(/C=C/c2nc3ccccc3[nH]2)cc1	?	?	-1%	?	2%
COc1cccc(NS(=O)(=O)c2ccc3[nH]cc(C(=O)NC4CC4)c(=O)c3c2)c1	-19%	13%	1%	-22%	5%
COc1ccc2c(c1)Cc1sc(NC(=O)c3ccccc3)nc1-2	-8%	?	-1%	?	3%
CC(NC(=O)c1c(O)nc2ccccn2c1=O)c1ccccc1 (stereo unspecified)	-12%	-1%	18µM*[quencher]	-9%	-7%
Cc1[nH]n(-c2ccc([N+](=O)[O-])cc2)c(=O)c1C=NCCc1c(C)[nH]c2ccccc12	?	?	-70%	22µM*[quencher]	-13%
C/C(CC1CC(COCC(C)C)OC1=O)=N\Nc1nc(-c2ccccc2)cs1 (stereo unspecified)	-8%	18µM*	2%	?	5%
CC(C)C(NS(=O)(=O)c1ccc2c(c1)oc(=O)n2C)C(=O)N1CCN(c2cccc(Cl)c2)CC1 (stereo unspecified)	1%	-7%	9%	-15%	4%
C=CCn1c(O)c(CN2CCCCC2)c(C)c(C#N)c1=O	?	25µM*	10%	-25%	-20%
CCN(CC)c1ccc(/C=N/NC(=O)c2c[nH]c3ccccc23)cc1	7%	5µM*	-2%	13µM*[quencher]	8%
COc1cc(/C=N/NC(=O)CSc2cc(C)c(Br)cc2C)ccc1O	1%	?	-3%	25µM*[quencher]	0%
CC(N)(COP(=O)(O)O)C(=O)O (stereo unspecified)	7%	6%	-4%	5%	-1%
O=[N+]([O-])c1c(NCCCO)cc(SCc2ccco2)c2nonc12	?	7.9µM*	-5%	?	-4%
Nc1nnc(Cc2c[nH]c3ccccc23)s1	8%	?	2%	-26%	0%
NCCCCCCNS(=O)(=O)c1ccc2c(Cl)cccc2c1	8%	-3%	0%	-5%	-2%
CCCCCCC(=O)Nc1nc(C)c(-c2csc(Nc3ccc(Cl)cc3)n2)s1	0%	5µM*	2%	6.3µM*[quencher]	3%
COC/C=C/C1=CC2=CC(=O)C(C)(OC(=O)c3cnc4ccccc4n3)C(=O)C2=CN1c1ccc(CO)cc1 (stereo unspecified)	2%[11.6 µM]	-15%[11.5 µM]	-17%[11.2 µM]	-20%[11.6 µM]	1%[11.2 µM]
Cc1c(Cl)cccc1NC(=S)N=Nc1c(O)n(CN2CCOCC2)c2ccccc12	-14%	?	1%	18µM*[quencher]	0%
COc1ccc2c(c1)OC/C(=C\c1ccc(OC)c(O)c1)C2=O	-5%	4.5µM*	-5%	?	-1%
Cc1[nH]c2ccccc2c1/C=N\NC(=O)CNc1ccc2c(c1)OCO2	-2%	16µM*	-5%	?	1%

Bioassay records deposited in PubChem BioAssay by National Center for Advancing Translational Sciences (NCATS).
